mIDH1 inhibitor = qHTS for Inhibitors of mutant isocitrate dehydrogenase 1 (IDH1): qHTS. IDH1-R132H enzyme, NADPH consumption, diaphorase/resazurin fluorescence. Potency, µM (top dose mostly 76.6 µM), usual class: inhibitors. hit rate 0.093% among 390,000. AID 602179, 2012; further: nearly all actives have a fitted effect of over 65% in size
Target sequence (O75874 whole entry R132H, stated change not applied): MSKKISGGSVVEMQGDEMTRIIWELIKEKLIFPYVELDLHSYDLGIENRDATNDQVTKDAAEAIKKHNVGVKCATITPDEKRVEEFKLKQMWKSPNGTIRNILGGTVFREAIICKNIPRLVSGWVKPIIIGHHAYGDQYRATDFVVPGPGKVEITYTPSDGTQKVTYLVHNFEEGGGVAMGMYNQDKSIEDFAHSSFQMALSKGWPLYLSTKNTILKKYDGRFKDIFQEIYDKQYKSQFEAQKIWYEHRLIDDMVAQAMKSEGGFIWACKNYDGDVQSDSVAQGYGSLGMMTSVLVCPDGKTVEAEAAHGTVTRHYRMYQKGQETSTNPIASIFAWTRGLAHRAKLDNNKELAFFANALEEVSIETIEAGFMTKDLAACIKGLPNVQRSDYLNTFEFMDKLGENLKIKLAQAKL
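IDH1-R132H (0.5 ug/mL) preincubated 30 min with compound, then NADPH (0.016 mM) and alpha-KG (2 mM) added; 80 min at RT, pH 7.5. Remaining NADPH coupled via diaphorase/resazurin to fluorescence (540/590 nm); concentration-response curves normalized to no-enzyme control.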
TrxR1 substrate = qHTS Assay for Substrates of Mammalian Selenoprotein Thioredoxin Reductase 1 (TrxR1): qHTS | purified TrxR1 substrate turnover, NADPH consumption readout | hit rate 0.01% among 390,000 | Potency, µM (doses to about 114 µM) | AID 588456, 2011; further: nearly all actives have a fitted effect of over 50% in size
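Rat TrxR1, dispensed at 90 nM, was prereduced with 400 uM NADPH (final) for 5 min at ~22 deg C, then incubated with compound 15 min before 400 uM selenite. A first-read NADPH fluorescence drop versus no-compound background flagged substrates.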
rTrxR1 inhibitor = qHTS Assay for Inhibitors of Mammalian Selenoprotein Thioredoxin Reductase 1 (TrxR1): qHTS; Thioredoxin reductase 1, cytoplasmic (Rattus norvegicus), O89049; recombinant rTrxR1, NADPH fluorescence consumption, selenite substrate; Potency, µM (highest dose often 114 µM), usual class: inhibitors; hit rate 1% among 390,000; further: nearly all actives have a fitted effect of over 65% in size
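Rat TrxR1 (90 nM in the dispensed reagent) was pre-reduced with 400 uM NADPH for 5 min at room temperature, then incubated with compound for 15 min. After 400 uM selenite was added, NADPH fluorescence (Ex 340/Em 450 nm) was followed for 8 min.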
GLS inh = qHTS for Inhibitors of Glutaminase (GLS); AID 624170, 2012; Glutaminase kidney isoform, mitochondrial (Homo sapiens), O94925; GLS enzymatic activity, qHTS titration; hit rate 0.21% among 410,000; Potency, µM (top dose mostly 45.5 µM), most hits filed as inhibitors
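Enzyme dispensed in phosphate buffer (45 mM, pH 8.2, 0.02% Tween-20), compounds pinned in, then 1 mM L-glutamine solution and the glutamate oxidase–HRP–Amplex Red mix added; fluorescence read immediately and again after 30 min at room temperature.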
A number is an active result; 0 = inactive; ? = inconclusive; - = not tested or not shown; ! = not active in a repeat. This is a sample that favours compounds with a hit; in the whole collection about 1.2% have one here. The call rests on the fitted dose curve; in most records, active means well fitted curve in the direction sought with a large enough effect; inconclusive means small, poorly fitted or top-dose-only effect, or another doubt; inactive means no such curve, though single readings can be large; an effect the other way counts as inactive or inconclusive.

SMILES	mIDH1 inhibitor	TrxR1 substrate	rTrxR1 inhibitor	GLS inh
O=C1NC(=O)N(CCc2ccc(F)cc2)C(=O)/C1=C/c1cccs1	0	0	?	0
CCC(N)CCc1c[nH]c2ccccc12 (centres undefined)	-	-	-	0
CCOc1ccc(-n2c(/C=C/c3ccccc3)nc3ccccc3c2=O)cc1	0	0	0	0
Cn1c(O)c(C(c2ccncc2)c2c(O)n(C)c(=S)n(C)c2=O)c(=O)n(C)c1=S	0	0	7.9µM	0
CCc1cc(OC)c(CC(C)N)cc1OC (centres undefined)	-	-	-	0
Cn1c(O)c(/C=C2\C=Nc3ccccc32)c(=O)n(C)c1=O	0	0	0	0
CN(C)[C@@H]1C(=O)C(C(N)=O)=C(O)[C@@]2(O)C(=O)C3=C(O)c4c(O)cccc4[C@@](C)(O)[C@H]3[C@H](O)[C@@H]12	0	0	35µM!	7.1µM
COc1ccc(N2C(=O)/C(=C/c3cccs3)C(=O)NC2=S)cc1	0	0	7.9µM	0
O=C(CN1CCOCC1)c1cccc2ccccc12	0	0	18µM	0
Nc1cccc2c(O)cccc12	0	0	0	13µM
O=C(c1ccccc1)c1ccc(N=Nc2c(O)[nH]c(=O)[nH]c2=O)cc1	0	0	0	10µM
Cc1ccc(NC(=O)COC(=O)/C=C/c2ccco2)cc1S(=O)(=O)N(C)C	0	0	40µM	0
CN(N=O)c1ccc(O)c(O)c1	-	0	0.95µM	-
CCOC(=O)c1cc(CC)sc1/N=C/C1C(=O)NC(=S)NC1=O	0	0	8.9µM	0
C[C@]12CCC(=O)C=C1CC[C@@H]1[C@H]3CC[C@](C)(O)[C@@]3(C)CC[C@@H]12	-	-	-	0
COc1cc(CC(C)N)c(OC)cc1C (centres undefined)	-	-	-	0
O=C1NC(=S)NC(=O)C1=Cc1cccn1-c1ccc(O)cc1	0	0	20µM	0
O=C(c1ccco1)N1CCN(C(=O)c2ccc(COc3ccc(Cl)cc3Cl)o2)CC1	0	0	7.1µM	0
Cc1ccc(/C=C2\C(=O)NC(=S)N(c3ccccc3F)C2=O)s1	0	0	13µM	0
C=CCC1=C(C)C(OC(=O)C2C(C=C(C)C)C2(C)C)CC1=O (centres undefined)	-	-	-	0
CCn1nc(-c2cccs2)nc2c(=O)n(C)c(=O)nc1-2	0	45µM	?	0
Cn1cccc1/C=C1\C(=O)NC(=O)N(CCC2=CCCCC2)C1=O	0	0	0	0
Cc1ccnc(-n2c(C)cc(C=C3C(=O)N(C)C(=S)N(C)C3=O)c2C)c1	0	0	18µM	?
N#CC(C#N)=Cc1cccnc1	0	0	14µM	0
CO/C=C(/C(=O)OC)c1ccccc1Oc1cc(Oc2ccccc2C#N)ncn1	-	-	-	0
Cc1cccc(OCCn2cccc2/C=C2/C(=O)NC(=O)N(Cc3ccco3)C2=O)c1	0	0	35µM	0
O=C1/C(=C/c2ccc(N(CCCl)CCCl)cc2)Cc2ccccc21	-	0	0	-
C=CCOc1ccc(CC2C(=O)N(C)C(=O)N(C)C2=O)cc1	0	0	0	0
COc1ccc2c(c1)CCC1C2CC[C@@]2(C)C1CC[C@@H]2NCCCCCCN1C(=O)C=CC1=O (some centres undefined)	-	0	?	-
C=CCN1C(=O)NC(=O)/C(=C/c2cnc(SC)nc2)C1=O	0	0	14µM	0

High-throughput results (PubChem)
